Experimental data as given in ChEMBL document CHEMBL4513216, “Probing the Open Global Health Chemical Diversity Library for Multistage-Active Starting Points for Next-Generation Antimalarials” (ACS Infect Dis, 2020).
The campaign covered roughly 69,000 compounds. About 8,600 (12%) showed an effect of 50% or more. Shown is part of a subset that was picked to be rich in strong results.

test system: Plasmodium berghei; experiment: Screen against P. berghei liver stage (PbLuc), transformed with Luciferase, at 10uM; type: functional, HepG2; conditions: tested at 10 uM

Row | SMILES | INHIBITION
1 | O=C(Cc1cccs1)N1C[C@@H]2COC[C@]2(COCc2cccnc2)C1 | 43.9%
2 | COC(=O)c1ccc(CNCc2ccn(C)n2)cc1 | 56%
3 | O=C(Nc1cccc(Cl)c1)c1nn(C2CCS(=O)(=O)C2)c2c1CCCC2 (configuration not stated) | 79.8%
4 | COc1ccc(Cl)cc1NCCC(=O)NCCNc1cnccn1 | 14.4%
5 | Cc1ccc(-c2nc(CN3CCCC(Cn4cncn4)C3)cs2)o1 (configuration not stated) | -7.35%
6 | CCOCC(=O)N1C[C@@H](O)[C@H](N2CCN(c3ccccc3)CC2)C1 | -3.25%
7 | O=C1NCCCCC1SCc1coc(-c2ccc(F)cc2)n1 (configuration not stated) | 82.7%
8 | CCOCC(=O)N1CCC(C(O)c2ccc(F)cc2)CC1 (configuration not stated) | -6.99%
9 | Cc1oncc1C(=O)NCc1cc(=O)n2c(n1)CN(CC(C)C)CCC2 | 38.3%
10 | CC(c1ccc(F)c(F)c1)N(C)CCS(=O)(=O)CCC(N)=O (configuration not stated) | 41.5%
11 | COCCN1CCO[C@H]2CCN(C(=O)c3ccnnc3)CC[C@@H]21 | 55.6%
12 | COCCS(=O)(=O)N(Cc1cscn1)c1ccccc1 | 22.8%
13 | CCCn1cc(C(=O)N2CCOC(c3nc(-c4cccs4)no3)C2)cn1 (configuration not stated) | 48.6%
14 | O=C(NCc1cncc2c1CCN(CC1CCOC1)C2)c1ccco1 (configuration not stated) | -46%
15 | O=C(Nc1cnn(CC(F)F)c1)c1cccc(-n2cnnn2)c1 | 20.6%
16 | Cc1nc2c(c(NC3CC3)n1)CCN(C(=O)CCO)CC2 | 56.7%
17 | CCn1nnc2c1C(COCCN(C)C)CN(Cc1ccc(C)s1)C2 (configuration not stated) | -22.1%
18 | COc1cccc(C(=O)N2C[C@@H](c3ccccc3)[C@@H]3NCCCC[C@@H]32)c1 | 5.11%
19 | O=S(=O)(NC1=NCN(CCc2cccs2)CN1)c1ccc(Cl)cc1 | 17%
20 | COc1ccccc1CC(=O)N1CC[C@H](O)[C@]2(CCCO2)C1 | -12.2%
21 | O=C(CSc1nc2n[nH]cc2c(=O)n1-c1ccccc1)N1CCOCC1 | 13.9%
22 | Cc1nc(CN2C(=O)CC[C@@H]3[C@H]2CCN3C(=O)C2CCCO2)cs1 (some centres not stated) | 15.4%
23 | CCCN1CCN(C(=O)c2cnn(-c3ccccc3F)c2)CC1 | -39.9%

Row | SMILES | INHIBITION
24 | CCOC(=O)CNC(=O)NCc1cccn1Cc1ccc(F)cc1 | 16.8%
25 | CCc1nc(NC2CC(=O)N(CC3CCCCC3)C2)ncc1C (configuration not stated) | 2.97%
26 | Cc1ccccc1OCC(O)CN1CCC(Cn2cccn2)CC1 (configuration not stated) | 17.5%
27 | COc1cc(C)nc(N2CCN(C(=O)CCc3ccncc3)CC2)n1 | 7.18%
28 | CC1CN(C)CCN1CC(=O)NCCOc1ccc2c(c1)OCO2 (configuration not stated) | 18.7%
29 | Cc1nc(C(C)C)sc1C(=O)NCCNc1ncccn1 | 26.5%
30 | CCn1ncc2c1C(COCC1CC1)N(Cc1c(C)noc1C)CC2 (configuration not stated) | 47.5%
31 | COc1ccc(C(C)N2CCC(C(=O)NC3CC3)CC2)cc1Cl (configuration not stated) | 41.5%
32 | Cc1cnc(N)nc1NCCSCc1[nH]cnc1C | 39.1%
33 | CCC(CNC(=O)c1ccc(C(N)=O)cc1)Oc1cccc(F)c1 (configuration not stated) | 33.2%
34 | O=C(Cn1ccc2ccccc21)NC[C@@H]1CCCN2CCCC[C@H]12 | 23.5%
35 | O=C(NC1CC1)c1ccnc(N2CCOC(c3ccc(Cl)c(Cl)c3)C2)c1 (configuration not stated) | 86.6%
36 | Cc1nc2ccccc2n1Cc1cc(C(=O)N(C)C2CCOC2)n[nH]1 (configuration not stated) | -39.9%
37 | O=C([C@H]1CCCO1)N1CCC2(CC1)Cc1ccccc1CNC2=O | 7.7%
38 | COc1ccc(C2(C(=O)N3CC(c4cccnc4)C3)CC2(C)C)cc1 (configuration not stated) | 55.4%
39 | CCN(C)S(=O)(=O)N1CCCC(c2nc(-c3ccccc3)c[nH]2)C1 (configuration not stated) | 89.1%
40 | CCc1nnc2n1CCN(C(=O)CN(C)Cc1ccccc1)C2 | 20.1%
41 | CCOc1ccc(S(=O)(=O)NCc2cccnc2N(C)C)cc1 | 67.5%
42 | CCc1nccn1C1CCCN(C(=O)c2ccc(NC3CC3)nc2)C1 (configuration not stated) | -40.0335%
43 | NC(=O)CCC1CCCN(c2ccnc3cc(F)ccc23)C1 (configuration not stated) | 79.3%
44 | CC(C)c1nc(C2CCCN2Cc2ccccc2C#N)no1 (configuration not stated) | 22.5%
45 | COCC(=O)N1CCc2nc(C)nc(NC(C)C)c2CC1 | 35.8%
46 | CN(C)[C@@H]1CCN(S(=O)(=O)c2cn(C)cn2)[C@H]1Cc1cccnc1 | 33%

Row | SMILES | INHIBITION
47 | Cc1nc2c(c(NC(C)C)n1)CCN(C(=O)CCO)CC2 | 46.6%
48 | CCN1CCO[C@]2(CCC[C@H]2COCc2csc(C)n2)C1 | 52.9%
49 | Cc1nccn1CCC1CCCCN1C(=O)c1ccc2[nH]nnc2c1 (configuration not stated) | -5.29%
50 | CC1(C)CN=C(N2CCN(CC3CCCCO3)CC2)S1 (configuration not stated) | 27.6%
51 | CC(=O)N1CCc2ccc(NC(=O)c3cn(C)nn3)cc2C1 | 24.2%
52 | COc1cccc(CNC(=O)CCOc2ccccc2C)c1 | 2.43%
53 | Cc1ccc(C(=O)NS(C)(=O)=O)cc1I | 32.3%
54 | O=C(NC1CCN(c2ccc(-c3ccccc3F)nn2)C1)c1cc[nH]n1 (configuration not stated) | 49.5%
55 | Cn1cc(C2CCCN2C(=O)c2cnc(-c3ccco3)s2)cn1 (configuration not stated) | 23.6%
56 | COc1cc(F)ccc1-c1cnc(N)cn1 | 61.5%
57 | CN(C)CCN1CCC2(CCN(C(=O)c3cccc(F)c3)CC2)C1=O | 0.112%
58 | COc1ccc(C2(C(=O)NCc3c(C)ncc4c3CCNC4)CC2)cc1 | 44.3%
59 | OCCCNc1cccc(COC2CCCCC2)c1 | 17.5%
60 | Fc1cnc(N2CCCC3(CCN(Cc4ccsc4)C3)C2)nc1 (configuration not stated) | 43.8%
61 | CCOc1ccc(C(=O)Nc2c(C)nc3ccccn3c2=O)cc1 | 56.5%
62 | Cc1nn(C)c(Cl)c1C1CCCN1Cc1nnc(C2CC2)n1C (configuration not stated) | 7.93%
63 | Cn1cc(-c2cc(C(F)(F)F)n(CCCN)n2)cn1 | 21.9%
64 | COc1ccc(OC)c(CN2CCN(Cc3cscn3)CC2)c1 | 1.06%
65 | Cc1cc(CN2C[C@@H]3COC[C@]3(CNC(=O)N(C)C)C2)no1 | 45.1%
66 | c1cnc(N2CCCC3(CCN(CC4CCOC4)CC3)C2)nc1 (configuration not stated) | -19.1%
67 | Cc1ccc(C)c(NC(=O)N(C)Cc2cnn(C)c2)c1 | 39.8%
